Our source for the max response values is PubChem BioAssay (NCATS).

The structures appear in SMILES notation. Several values for one entry are separate records, joined by “and”; a condition that tells them apart may be missing. Equal entries are not always repeated. Records with an inconclusive call do not appear. Values without a mark were called inactive. Calls follow the shape of the dose curve; as a rule, active = well fitted curve in the direction sought with a large enough effect; inconclusive = small, poorly fitted or top-dose-only effect, or another doubt; inactive = no such curve, though single readings can be large or run the other way.
% is scaled to controls: 0 for no effect and ±100 for the full control effect.

This experiment can be described thus: qHTS Assay for Identifying Gametocytocidal Compounds (AID 743244).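 Also: actives lower the fluorescent signal which means gametocytes are killed.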 The conditions noted are these: P. falciparum 3D7 stage III-V gametocytes, alamarBlue, 72 h; max response: hits give low values. An outline of the steps:
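Fluorescence at Ex 525/Em 598 nm, recorded 24 h after alamarBlue addition, reports residual metabolic activity of 3D7 gametocytes (stages III–V) following 72 h compound exposure at 37 °C, 5% CO2.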
Background: Quantitative high-throughput screening tests each substance at several concentrations.
Take `CCCCCC[C@@H](O)C/C=C\CCCCCCCC(=O)O`: the max response was 10.3% and -5.91% and 3.41%. As for `NC(=O)C1=CN(C2OC(COP(=O)(O)OP(=O)(O)OC[C@H]3O[C@@H](n4cnc5c(N)ncnc54)[C@H](OP(=O)(O)O)[C@@H]3O)C(O)C2O)C=CC1` (stereo partly specified), the figure is -6.13%; as for `NC(=S)c1ccc[n+]([C@@H]2O[C@@H](COP(=O)([O-])OP(=O)(O)OC[C@H]3O[C@@H](n4cnc5c(N)ncnc54)[C@H](OP(=O)(O)O)[C@@H]3O)C(O)C2O)c1` (stereo partly specified), 5.56%. Regarding `CN(C)CCn1nnnc1SCC1=C(C(=O)O)N2C(=O)[C@@H](NC(=O)Cc3csc(N)n3)[C@H]2SC1`, the max response is 19.2%. Turning to `O=C1/C(=C/c2ccsc2)CC/C1=C\c1cccs1`, the max response is 30.3%. As for `CN1C2CCC1CC(OC(=O)C(O)c1ccccc1)C2` (stereo unspecified), the figure is 30%.
